Reference: ChEMBL document CHEMBL1157539, “Thousands of chemical starting points for antimalarial lead identification” (Nature, 2010)

Legend:
Format in all cases: functional
Plasmodium falciparum [1] = test: GSK_TCMDC: Inhibition of Plasmodium falciparum 3D7 in whole red blood cells, using parasite LDH activity as an index of growth. Test compounds present at 2uM
Plasmodium falciparum [2] = test: GSK_TCMDC: Inhibition of Plasmodium falciparum Dd2 in whole red blood cells, using parasite LDH activity as an index of growth. Test compounds present at 2uM
HepG2 = test: GSK_TCMDC: Percent inhibition of human HepG2 cell line. Test compounds present at 10uM.

CC(C)N(CC(=O)c1ccc(O)c(C(=O)O)c1)Cc1ccccc1.Cl
Inhibition (Plasmodium falciparum [1]): 97%
Inhibition (Plasmodium falciparum [2]): 26%
Inhibition (HepG2): 0%

COc1ccc(C2CC(c3cccs3)=NN2C(=O)c2ccco2)cc1OC (stereo not given)
Inhibition (Plasmodium falciparum [1]): 100%
Inhibition (Plasmodium falciparum [2]): 97%
Inhibition (HepG2): 0%

CCN(CC)CCn1c(=N)n(CC(O)c2ccc(Cl)c(Cl)c2)c2ccccc21.Cl (stereo not given)
Inhibition (Plasmodium falciparum [1]): 99%
Inhibition (Plasmodium falciparum [2]): 88%
Inhibition (HepG2): 35%

Cc1ccc2[nH]c(C)cc(=NN=CC=Cc3ccccc3)c2c1
Inhibition (Plasmodium falciparum [1]): 92%
Inhibition (Plasmodium falciparum [2]): 28%
Inhibition (HepG2): 0%

Cc1ccc(NC(=O)Nc2ccc(Cl)cc2)cc1-c1cccc(C(=O)Nc2ccc(F)cc2)c1
Inhibition (Plasmodium falciparum [1]): 96%
Inhibition (Plasmodium falciparum [2]): 52%
Inhibition (HepG2): 8%

COc1cc2nccc(Nc3ccc(NC(=O)c4ccc(C)cc4)c(O)c3)c2cc1OC.Cl
Inhibition (Plasmodium falciparum [1]): 100%
Inhibition (Plasmodium falciparum [2]): 77%
Inhibition (HepG2): 96%

CN1CCCN(Cc2ccc(-c3cccc(NC(=O)c4cccc(F)c4)c3)cc2)CC1.O=C(O)C(F)(F)F
Inhibition (Plasmodium falciparum [1]): 91%
Inhibition (Plasmodium falciparum [2]): 12%
Inhibition (HepG2): 28%

O=C(Nc1ccc(Cn2nc(Cl)c(N3CCCNCC3)cc2=O)cc1)Nc1ccc(-c2ccccc2)cc1.O=C(O)C(F)(F)F
Inhibition (Plasmodium falciparum [1]): 87%
Inhibition (Plasmodium falciparum [2]): 36%
Inhibition (HepG2): 89%

CC1CCN(c2nc(C(=O)Nc3cccc4c3CCCC4)c(C(C)C)s2)CC1.O=C(O)C(F)(F)F
Inhibition (Plasmodium falciparum [1]): 96%
Inhibition (Plasmodium falciparum [2]): 49%
Inhibition (HepG2): 14%

Fc1ccc2cc(C=Cc3ccncc3)[nH]c2c1
Inhibition (Plasmodium falciparum [1]): 100%
Inhibition (Plasmodium falciparum [2]): 89%
Inhibition (HepG2): 0%

Cc1ccc(-c2cnc(N)c3cc(-c4ccnc(N)n4)ccc23)cc1
Inhibition (Plasmodium falciparum [1]): 99%
Inhibition (Plasmodium falciparum [2]): 94%
Inhibition (HepG2): 41%

N=C(N)Nc1nc(-c2cccc(NC(=O)Cc3ccccc3)c2)cs1
Inhibition (Plasmodium falciparum [1]): 99%
Inhibition (Plasmodium falciparum [2]): 9%
Inhibition (HepG2): 1%

COc1cccc(CNC(=O)[C@H]2CNCCN2C(=O)CCCc2ccccc2)c1.O=C(O)C(F)(F)F
Inhibition (Plasmodium falciparum [1]): 91%
Inhibition (Plasmodium falciparum [2]): 95%
Inhibition (HepG2): 56%

CON(CCCN(C)C)C(=N)N.Cl
Inhibition (Plasmodium falciparum [1]): 92%
Inhibition (Plasmodium falciparum [2]): 0%
Inhibition (HepG2): 3%

O=S(=O)(Nc1cccc(CCN2CCC(N3CCCCC3)CC2)c1)c1cccc2cccnc12
Inhibition (Plasmodium falciparum [1]): 98%
Inhibition (Plasmodium falciparum [2]): 17%
Inhibition (HepG2): 0%

CCCCOC(=O)c1ccc(Nc2cc(C)nc3ccc(OC)cc23)cc1
Inhibition (Plasmodium falciparum [1]): 100%
Inhibition (Plasmodium falciparum [2]): 96%
Inhibition (HepG2): 4%

COc1ccc2nccc([C@@H](O)CN3CCC(NC(=O)C(=O)c4c[nH]c5c(C)cccc45)CC3)c2c1
Inhibition (Plasmodium falciparum [1]): 100%
Inhibition (Plasmodium falciparum [2]): 94%
Inhibition (HepG2): 17%

CNC(=N)c1ccc(NC(=O)c2ccc(C(=O)Nc3ccc(C(=N)NC)cc3)cc2)cc1.Cl
Inhibition (Plasmodium falciparum [1]): 96%
Inhibition (Plasmodium falciparum [2]): 91%
Inhibition (HepG2): 6%

Cc1nc(-c2ccc(-c3ccc(C(=O)Nc4ccc(C(C)C)c(OCCN(C)C)c4)cc3)c(C)c2)no1.O=C(O)C(=O)O
Inhibition (Plasmodium falciparum [1]): 99%
Inhibition (Plasmodium falciparum [2]): 45%
Inhibition (HepG2): 49%

CC12CC3CC(C)(C1)CC(Nc1nc(N4CCOCC4)nc4ccccc14)(C3)C2
Inhibition (Plasmodium falciparum [1]): 95%
Inhibition (Plasmodium falciparum [2]): 14%
Inhibition (HepG2): 31%

COc1ccc(N2CCN(CCCCNC(=O)c3ccc(NC(=O)c4ccc(C(F)(F)F)cc4)cc3)CC2)c(OC)c1
Inhibition (Plasmodium falciparum [1]): 100%
Inhibition (Plasmodium falciparum [2]): 8%
Inhibition (HepG2): 4%

CN1CCN(CCCN(Cc2cccc(-c3cccc(CNC4CCCC4)c3)c2)C(=O)/C=C/c2ccccc2)CC1.O=C(O)C(F)(F)F
Inhibition (Plasmodium falciparum [1]): 100%
Inhibition (Plasmodium falciparum [2]): 99%
Inhibition (HepG2): 84%

CC(C)c1ccc(NC(=O)c2cccc(CN3CCCN(Cc4cccc(C#N)c4)CC3)c2)cc1.O=C(O)C(F)(F)F
Inhibition (Plasmodium falciparum [1]): 93%
Inhibition (Plasmodium falciparum [2]): 15%
Inhibition (HepG2): 48%

O=C(Nc1ccc(-c2csc3nccn23)cc1)c1ccc(Cl)cc1
Inhibition (Plasmodium falciparum [1]): 100%
Inhibition (Plasmodium falciparum [2]): 50%
Inhibition (HepG2): 54%

CCCNCc1ccc(-c2ccc(CN(Cc3ccc4c(c3)OCO4)C(=O)[C@H]3CCCO3)cc2)nc1.O=C(O)C(F)(F)F
Inhibition (Plasmodium falciparum [1]): 90%
Inhibition (Plasmodium falciparum [2]): 39%
Inhibition (HepG2): 18%

COc1ccc2nc(SC(C)C(=O)c3c[nH]c4ccccc34)[nH]c2c1 (stereo not given)
Inhibition (Plasmodium falciparum [1]): 100%
Inhibition (Plasmodium falciparum [2]): 98%
Inhibition (HepG2): 0%

CCN(CC)CCCC(C)N=c1cc(C=Cc2ccccc2Cl)[nH]c2cc(Cl)ccc12.O=P(O)(O)O (stereo not given)
Inhibition (Plasmodium falciparum [1]): 99%
Inhibition (Plasmodium falciparum [2]): 77%
Inhibition (HepG2): 0%

Cc1cc(NCCC(=O)Nc2ccccc2)nc(NCCc2ccc(F)cc2)n1.O=C(O)C(F)(F)F
Inhibition (Plasmodium falciparum [1]): 100%
Inhibition (Plasmodium falciparum [2]): 43%
Inhibition (HepG2): 26%

O=C(NCc1ccc(F)cc1)Nc1cccc(-c2ccc(-c3nc4cc(F)ccc4[nH]3)cc2)c1
Inhibition (Plasmodium falciparum [1]): 100%
Inhibition (Plasmodium falciparum [2]): 96%
Inhibition (HepG2): 7%

Cc1cccc2nc(-c3cccc(-c4ccc(NC(=O)c5ccoc5)cc4)c3)[nH]c12
Inhibition (Plasmodium falciparum [1]): 99%
Inhibition (Plasmodium falciparum [2]): 56%
Inhibition (HepG2): 65%
